MITF act = MITF TRPM1 promoter activation in melanoma cells; AID 588334; activation, % at 12.5 µM; 300,000 tested, 0.75% active; SK-MEL-5 TRPM1-promoter luciferase, 24 h; % of positive control, neutral wells = 0;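 active means mean activation of at least 80% with every replicate also reaching 80%; inconclusive means mean reaches 80% but some replicate falls short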;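 further: 0% = neutral control wells and 100% = parthenolide positive control wells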
PHOSPHO1 block = blocks human PHOSPHO1 phosphatase activity. Q8TCT1. recombinant PHOSPHO1, absorbance phosphatase assay. inhibition, % at 13.3 µM. 290,000 tested, 1.1% active. AID 1565; in the data active means inhibition above about 60%
Wnt act = activates Wnt/beta-catenin signaling in a reporter cell assay; 300,000 tested, 1.2% active; AID 743398; activator, plate reader; activation, % at 9.35 µM; in the data active means activation above about 30%, passing the limit was not always enough; inconclusive means no clear call, values can overlap the other calls;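 further: 0% = neutral control wells and 100% = positive control wells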
esBAF inh = inhibitors of esBAF chromatin remodeling in mouse ES cells; Bmi1-luciferase knock-in reporter, 24 h; 100% = twice the neutral-well signal; reporter increase, % at 12.5 µM; 350,000 tested, 2% active; in the data active means activation above about 40%; inconclusive means no clear call, values can overlap the other calls;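 further: 0% = median of the plate's neutral control wells and 100% = double that signal; a rise in the Bmi1 reporter signal indicates esBAF inhibition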
APOBEC3G inh = inhibitors of human APOBEC3G DNA deaminase. 330,000 tested, 0.28% active. recombinant A3G, ssDNA deamination FAM/TAMRA fluorescence. Q9HC16. inhibition, % at 20 µM;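 active means inhibition of at least 40% at 20 µM, with no more than 30% in the related APOBEC3A deaminase screen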;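 further: plate controls were DMSO wells with A3G for no effect and wells lacking A3G enzyme for full effect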
Target sequence (Q9HC16 whole entry, looked up): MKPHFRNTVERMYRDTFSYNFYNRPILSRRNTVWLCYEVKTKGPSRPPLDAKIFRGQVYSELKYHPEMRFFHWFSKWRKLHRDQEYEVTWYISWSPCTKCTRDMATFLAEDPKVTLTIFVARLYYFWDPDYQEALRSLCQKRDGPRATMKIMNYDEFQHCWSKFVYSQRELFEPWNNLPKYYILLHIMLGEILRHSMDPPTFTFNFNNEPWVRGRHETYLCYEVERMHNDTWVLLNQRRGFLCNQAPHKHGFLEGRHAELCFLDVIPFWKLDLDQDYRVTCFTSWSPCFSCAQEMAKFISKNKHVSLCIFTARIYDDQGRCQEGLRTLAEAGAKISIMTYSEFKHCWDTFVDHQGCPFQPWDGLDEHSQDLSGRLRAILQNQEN
A3A deaminase = human APOBEC3A DNA deaminase inhibition; P31941; recombinant A3A, FAM/TAMRA ssDNA deamination fluorescence; inhibition, % at 20 µM; 330,000 tested, 0.41% active;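 active means at least 40% inhibition at 20 µM here, with at most 30% in a related deaminase screen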;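 further: plate controls were A3A with DMSO for no effect and wells lacking A3A enzyme for full effect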
Target sequence (P31941 whole entry, looked up): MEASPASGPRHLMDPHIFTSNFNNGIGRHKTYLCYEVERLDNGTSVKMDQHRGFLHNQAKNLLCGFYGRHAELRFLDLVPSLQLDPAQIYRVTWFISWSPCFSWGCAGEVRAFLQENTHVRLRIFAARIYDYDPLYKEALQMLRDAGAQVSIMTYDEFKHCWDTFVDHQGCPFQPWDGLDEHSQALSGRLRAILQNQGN
* marks the source's active call; other numbers are inactive results; ? = inconclusive; / = not tested or not shown. The list is not random: actives were taken first. Their share in the collection is about 3.6%.

SMILES	MITF act	PHOSPHO1 block	Wnt act	esBAF inh	APOBEC3G inh	A3A deaminase
CC1=Nn2c(nnc2-c2ccccc2Cl)SC1	/	74*	/	1	-7	-5
COc1ccc(C2=NN(C(=O)CN3CCOCC3)C(c3nc4ccccc4[nH]3)C2)cc1 (stereo not drawn)	35	48	?	59*	1	4
COC(=O)c1ccc(NC(=S)Nc2ccccn2)cc1	112*	-12	/	58*	1	3
O=C(C[C@@H]1CC[C@H]2[C@@H](COC[C@H](O)CN2Cc2ccc(C(F)(F)F)cc2)O1)NCCc1ccccc1	/	/	/	-2	/	/
COC(=O)c1ccc(NC(=O)c2ccc(OC(C)=O)c(OC)c2)cc1	49	37	-1	50*	-4	-2
COc1ccc(C(=O)N2CCN(c3ccc(C(C)=O)cc3)CC2)cc1S(=O)(=O)N1CCCC1	-1	/	7	48*	-3	0
CO[C@H]1CC[C@@H]2CCN(C)C(=O)[C@H](C)N(C)C(=O)c3cccc(C#N)c3OC[C@H]1O2	/	/	/	-6	/	/
C=CCSC1=C(C#N)C(c2ccccc2OCC)C(C#N)C(=O)N1 (stereo not drawn)	0	89*	0	-5	-2	-5
CCOc1c(OC(C)=O)ccc(/C=C/c2ccc3cccc(OC(C)=O)c3n2)c1[N+](=O)[O-]	57	43	19	66*	6	2
Fc1cccc(/C=N/Nc2ccccn2)c1	97*	27	16	/	-1	1
CC(=O)Nc1ccc(C2=NNC(=Nc3ccc(S(=O)(=O)N4CCOCC4)cc3)SC2)cc1	-18	65*	-5	/	-5	0
O=C(Nc1ccc(-n2ccc(C(F)(F)F)n2)cc1)c1cccs1	123*	22	23	32	0	3
O=C(c1ccc(F)cc1)N1[C@H](CO)[C@@H]2c3ccccc3NC[C@@H]21	/	/	/	24	/	/
COc1ccc(CNC(=O)C(c2ccncc2)N(C(=O)Cc2cccs2)c2ccc(C)cc2)cc1 (stereo not drawn)	1	14	/	130*	2	3
CC1CCCN(c2ccc3nc4ccccc4c(=O)n3n2)C1 (stereo not drawn)	-16	-2	3	/	-11	-10
O=S(=O)(c1ccc(N=C2NN=C(c3cc(F)ccc3F)CS2)cc1)N1CCOCC1	-12	5	-1	/	-7	-4
CCC(=O)NC[C@@H]1N[C@@H](CO)[C@H]1c1ccc(C2=CCCC2)cc1	/	/	/	3	/	/
CCN(C[C@H]1N[C@H](CO)[C@H]1c1ccc(-c2cccc(F)c2)cc1)C(=O)COC	/	/	/	-2	/	/
COc1ccc(CN2C[C@@H](O)COC[C@@H]3O[C@@H](CC(=O)NCCN4CCCC4)CC[C@H]32)cc1	/	/	/	-1	/	/
O=C(COc1ccccc1[N+](=O)[O-])Nc1ccc2c(c1)CCC2	111*	/	29	79*	-8	0
C[C@H](CO)N1C[C@H](C)[C@H](CN(C)S(=O)(=O)c2cccs2)OCc2ccccc2-c2c(n(C)c3ccccc23)C1=O	/	/	/	-7	/	/
C[C@@H]1CCCCO[C@H](CN(C)C(=O)c2ccncc2)[C@@H](C)CN([C@H](C)CO)C(=O)c2cc(NC(=O)CCC(F)(F)F)ccc2O1	/	/	/	-3	/	/
CC(=O)Nc1cccc(NC(=O)c2cc3ccccc3o2)c1	?	-1	51*	/	-2	0
O=C(Nc1cccc(Cl)c1)c1ccc2sc([C@H]3C[C@H](O)[C@@H](CO)O3)nc2c1	/	/	-1	67*	/	/
CO[C@@H]1CN(C)C(=O)c2ccc(NS(=O)(=O)c3cccc(C)c3)cc2OC[C@H](C)NC[C@H]1C	/	/	/	4	/	/
SMILES	MITF act	PHOSPHO1 block	Wnt act	esBAF inh	APOBEC3G inh	A3A deaminase
O=C(NC1CCCCC1)C(c1cccs1)N(C(=O)c1ccco1)c1ccc2c(c1)OCCO2 (stereo not drawn)	-1	-8	0	78*	-4	-1
Cc1csc(NC(=O)c2cc(C)oc2C)n1	60	16	/	63*	-5	-1
CCN(c1ccc(NC(=O)COC(=O)c2cccs2)cc1)C(C)C	/	33	2	-2	-3	-3
CN(C)Cc1cn(CC[C@@H]2CC[C@@H](NS(=O)(=O)c3ccc(-c4ccccc4)cc3)[C@H](CO)O2)nn1	/	/	/	4	/	/
COc1cccc(Nc2nc(-c3sc(C)nc3C)cs2)c1	/	-8	0	71*	-2	-3
Cn1c(SCC(=O)c2ccccc2)nnc1-c1cccs1	60	30	?	68*	-7	1
Cc1ccc2c(CN(C)Cc3cccc(F)c3)cc(=O)oc2c1C	35	24	6	50*	-6	-1
Cc1cc(C)c2nc(NC(=O)c3ccco3)sc2c1	22	43	24	-33	-5	-3
c1ccc(-c2nccc(-c3ccco3)n2)nc1	32	26	13	4	-11	1
C[C@@H]1CN([C@@H](C)CO)C(=O)c2cc(/C=C/c3ccccc3)cnc2O[C@H]1CN(C)C(=O)Nc1ccccc1F	/	/	/	0	/	/
CCOC(=O)c1ccc(NC(=O)CNC(=O)C23CC4CC(CC(C4)C2)C3)cc1	5	16	/	-11	2	1
O=C(O)c1ccc(-c2ccccc2Cl)o1	8	/	/	-3	-1	-2
O=C(Nc1ccc2ncccc2c1)c1cccc(Br)c1	41	18	33*	?	-4	0
COc1ccc(S(=O)(=O)N(C)C[C@H]2OCCCC[C@@H](C)Oc3ccc(NC(=O)CCCN(C)C)cc3C(=O)N([C@@H](C)CO)C[C@H]2C)cc1	/	/	/	-5	/	/
Nn1c(COc2ccc(Cl)cc2)nc2ccccc2c1=O	99*	1	29	?	-6	-3
COc1ccc(O)c(C(=O)/C=C/c2cc3ccccc3o2)c1	-1	/	1	-11	-1	0
COCCn1c(C)cc(C2=NNC(=Nc3ccccc3F)SC2)c1C	/	88*	/	-75	0	-3
CCOC(=O)c1cc2c(s1)-c1c(C)cccc1OC2	/	-9	16	64*	-2	1
CCCCCCOc1ccc(/C(N)=N/O)cc1	42	-14	/	75*	-2	-2
CCn1c2c(c(C)cc1=O)C(=O)CC(C)(C)C2	8	7	3	/	-5	-1
C[C@@H]1CN([C@H](C)CO)C(=O)c2cc(N(C)C)ccc2O[C@@H](C)CCCCO[C@@H]1CN(C)C(=O)Nc1ccccc1	/	/	/	2	/	/
CCCCC(=O)Nc1ccc(C(=O)N(CC)c2ccccc2C)cc1	-10	66*	-3	/	-6	-1
CCOC(=O)c1sc(=NC(=O)c2ccccc2Br)n(C)c1C	?	22	32*	58*	-7	-6
O=C(CSc1ncnc2sccc12)N1CCCCC1	73	/	9	72*	-7	-4
CCCc1nc(Nc2nc3ccccc3o2)nc(C)c1C(=O)OCC	116*	-38	/	63*	-3	-2
COc1ccc(Cc2nc(-c3ccccn3)no2)cc1	29	2	30	/	-4	-2

Screening data as filed in PubChem BioAssay.
